Results: PubChem BioAssay AID1159580 (chemical genetic matrix, 2015)
Where “and” joins values, the source holds several entries; their conditions need not be identical. Equal values may be shown once. The campaign covered roughly 5,500 compounds. About 2,000 (36%) were called active. Inconclusive results (about 18%) are left out. No stated cut-off is given here; in the data, active means normalized growth mostly below about 0.91 (no sharp cut-off); inconclusive means no clear call, values can overlap the other calls; inactive means mostly above about 0.92. The list shows a part of the results.

Assay: chemical genetic growth profiling, strain panel (AID 1159580);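 further: tested at 20 µM; growth read once vehicle control cultures reached saturation at 30 °C; 1 = growth at the plate median or of vehicle wells; lower values mean less growth of the strain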
Conditions: S. cerevisiae deletion strains, growth OD

Measured: normalized growth

O=C(C1CCCCC1)N1CC(=O)N2CCc3ccccc3C2C1 (stereo not drawn)
inactive: locus YAL021C, strain ccr4, active compounds read low 0.999 | locus YAL026C, strain drs2, active compounds read low 1 | locus YAL030W, strain snc1, active compounds read low 1.01 | locus YAL040C, strain CLN3, active compounds read low 1.05 | locus YBL061C, strain skt5, active compounds read low 1.01 | locus YBR009C, strain hhf1, active compounds read low 1.01 | locus YBR021W, strain FUR4, active compounds read low 0.993 | locus YBR023C, strain chs3, active compounds read low 1.02 | locus YBR171W, strain sec66, active compounds read low 1.01 | locus YBR229C, strain ROT2, active compounds read low 1 | locus YBR231C, strain swc5, active compounds read low 0.983 | locus YBR279W, strain paf1, active compounds read low 1.01 | locus YCL011C, strain gbp2, active compounds read low 1.03 | locus YCL016C, strain dcc1, active compounds read low 1.04 | locus YCL029C, strain bik1, active compounds read low 1.01 | locus YCL061C, strain MRC1 (second series), active compounds read low 1 | locus YCL061C, strain MRC1, active compounds read low 1.01 | locus YCL069W, strain vba3, active compounds read low 1.01 | locus YCR088W, strain abp1, active compounds read low 1.01 | locus YDL005C, strain med2, active compounds read low 1.01 | locus YDL035C, strain GPR1, active compounds read low 1 | locus YDL040C, strain nat1, active compounds read low 0.992 | locus YDL074C, strain BRE1, active compounds read low 1.01 | locus YDL101C, strain DUN1, active compounds read low 1.01 | locus YDL134C, strain PPH21, active compounds read low 1 | locus YDL185W, strain tfp1, active compounds read low 1.01 | locus YDL192W, strain arf1, active compounds read low 1.01 | locus YDR001C, strain nth1, active compounds read low 1 | locus YDR069C, strain doa4, active compounds read low 0.978 | locus YDR101C, strain arx1, active compounds read low 1.03 | locus YDR137W, strain rgp1, active compounds read low 1.03 | locus YDR159W, strain sac3, active compounds read low 0.976 | locus YDR162C, strain NBP2, active compounds read low 1 | locus YDR195W, strain ref2 0.981 | locus YDR297W, strain sur2, active compounds read low 1.01 | locus YDR318W, strain mcm21, active compounds read low 1.02 | locus YDR334W, strain swr1, active compounds read low 1.01 | locus YDR335W, strain msn5, active compounds read low 0.999 | locus YDR363W, strain ESC2, active compounds read low 1.04 | locus YDR388W, active compounds read low 1.01 | locus YDR392W, strain spt3, active compounds read low 0.862 | locus YDR502C, strain sam2, active compounds read low 1.01 | locus YEL003W, strain gim4, active compounds read low 0.995 | locus YEL037C, strain rad23, active compounds read low 0.999 | locus YEL061C, strain CIN8 (second series), active compounds read low 1 | locus YEL061C, strain CIN8, active compounds read low 1 | locus YER002W, strain NOP16, active compounds read low 1.01 | locus YER015W, strain faa2, active compounds read low 1 | locus YER016W, strain bim1, active compounds read low 0.989 | locus YER110C, active compounds read low 1.02 | locus YER111C, strain swi4, active compounds read low 1 | locus YER155C, strain BEM2 (second series), active compounds read low 0.913 | locus YER155C, strain BEM2, active compounds read low 1 | locus YER167W, strain BCK2, active compounds read low 1 | locus YFR010W, strain ubp6, active compounds read low 1.01 | locus YGL078C, strain dbp3, active compounds read low 1.01 | locus YGL086W, strain mad1, active compounds read low 1.01 | locus YGL167C, strain pmr1, active compounds read low 1.01 | locus YGL173C, strain kem1, active compounds read low 1 | locus YGL227W, strain vid30, active compounds read low 1.01 | locus YGL240W, strain doc1, active compounds read low 0.978 | locus YGL248W, strain PDE1, active compounds read low 1.01 | locus YGL253W, strain hxk2, active compounds read low 0.982 | locus YGR078C, strain PAC10, active compounds read low 1 and 1.01 | locus YGR135W, strain pre9, active compounds read low 0.998 | locus YGR252W, strain gcn5, active compounds read low 0.953 | locus YHR013C, strain ard1, active compounds read low 0.988 | locus YHR027C, strain rpn1, active compounds read low 1.01 | locus YHR030C, strain SLT2, active compounds read low 1 and 1.01 | locus YHR079C, strain IRE1 (second series), active compounds read low 1.01 | locus YHR079C, strain IRE1, active compounds read low 1.01 | locus YHR094C, strain hxt1, active compounds read low 1.01 | locus YHR129C, strain ARP1, active compounds read low 0.992 | locus YHR142W, strain chs7, active compounds read low 1 | locus YHR200W, strain rpn10, active compounds read low 1.01 | locus YIL066C, strain RNR3, active compounds read low 1.01 | locus YIL073C, strain SPO22, active compounds read low 1.01 | locus YIL125W, strain kgd1, active compounds read low 1.01 | locus YIR030C, strain dcg1, active compounds read low 1.01 | locus YJL092W, strain hpr5, active compounds read low 1 | locus YJL095W, strain BCK1 (second series), active compounds read low 1.01 | locus YJL095W, strain BCK1, active compounds read low 0.974 and 1.03 | locus YJL115W, strain asf1, active compounds read low 1.01 | locus YJL129C, strain trk1, active compounds read low 0.997 | locus YJL134W, strain LCB3, active compounds read low 1 | locus YJL154C, strain vps35, active compounds read low 1 | locus YJL164C, strain tpk1, active compounds read low 1.02 | locus YJL166W, strain qcr8, active compounds read low 1.02 | locus YJL168C, strain set2, active compounds read low 1.01 | locus YJL187C, strain SWE1 (second series), active compounds read low 1.01 | locus YJL187C, strain SWE1, active compounds read low 1.01 | locus YJR043C, strain POL32, active compounds read low 1.01 | locus YJR066W, strain TOR1, active compounds read low 0.939
